HCV inh: HCV inhibition. Huh7.5.1 HCVcc-Cre infection, luciferase reporter, 44 h. Potency, µM (doses to about 41.8 µM), without a hit: at the highest dose activity change, negative = inhibition, usual class: inhibitors. hit rate 3.4% among 340,000. AID 651820; active means well fitted inhibition curve with a large enough effect; inconclusive means small, poorly fitted or top-dose-only effect, or another doubt; inactive means no such curve, though single readings can be large or run the other way; further: potency means the concentration at half of the fitted maximal effect; on the % scale 0 is the no-effect control and ±100 the full control effect
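Whole-lifecycle infectious HCVcc-Cre system; cells 1,000/well, compound then virus (~0.5 moi) added 4 h after plating, 44 h culture. Luciferase read 15 sec following 15 min substrate incubation, room temp.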
FMDV inh: blocks foot and mouth disease virus; FMDV antiviral cell-based qHTS; Potency, µM (highest dose often 57.9 µM), inactives show at the top dose activity change, negative = inhibition, most hits filed as inhibitors; hit rate 1.2% among 410,000; calls by dose curve; tested in HEK293T cells; further: read-out not given here; potency means the concentration at half of the fitted maximal effect; on the % scale 0 is the no-effect control and ±100 the full control effect; nearly all actives have a fitted effect of over 45% in size
Shiga toxin inh: Shiga toxin inhibition; inhibition, % at 38.7 µM; AID 2315; hit rate 9.2% among 290,000; Vero cells, Shiga toxin protein synthesis inhibition reporter; in the data active means inhibition mostly above about 28%, no sharp cut-off; inactive means mostly below about 43%; further: 0% is about no effect
Marburg entry inh: inhibitors of Marburg virus binding or cell entry. Potency, µM (top dose mostly 37.8 µM), without a hit: at the top dose activity change, negative = inhibition, most hits filed as inhibitors. Marburg virus pseudotyped entry inhibition, cell reporter. hit rate 1.8% among 300,000. AID 540276; calls by dose curve; tested in HEK293 cells; further: potency means the concentration at half of the fitted maximal effect; on the % scale 0 is the no-effect control and ±100 the full control effect
Cycloheximide cs: counter-screen hit for Shiga toxin inhibitors, cycloheximide; cell reporter, cycloheximide protein synthesis inhibition counterscreen; max response, %; hit rate 12% among 300,000; in the data active means max response mostly above about 13%, no sharp cut-off; inactive means mostly below about 14%; further: read at 38.3 µM for the half of the compounds with a filed dose; 0% is about no effect
Lassa entry inh: inhibitors of Lassa virus binding or cell entry | Lassa virus pseudotype entry inhibition, cell reporter | Potency, µM (titrated, usually from 37.9 µM), without a hit: top-dose activity change, negative = inhibition, most hits filed as inhibitors | hit rate 1.2% among 300,000 | AID 540256; calls by dose curve; tested in HEK293 cells; further: potency means the concentration at half of the fitted maximal effect; on the % scale 0 is the no-effect control and ±100 the full control effect; nearly all actives have a fitted effect of over 50% in size
Active calls of the source: *; [ ] = remark or other dose. Rows were chosen to be rich in hits. Some 13% of all compounds tested hit in one or more screens of this group.

What do the screens show for `Cc1nn2c(COc3ccc(NC(=O)c4ccccc4Cl)cc3)nnc2c2ccccc12`?
HCV inh: inconclusive; FMDV inh: -28%; Shiga toxin inh: 22; Marburg entry inh: 7.1µM*; Cycloheximide cs: 10; Lassa entry inh: inconclusive

How did C=C1C(=O)C=C[C@]2(C)C[C@@H]3OC(=O)[C@](C)(O)[C@H]3C[C@@H]12 do in these assays?
HCV inh: inconclusive; FMDV inh: 28µM*; Shiga toxin inh: 63*; Cycloheximide cs: 35*

Results for CCOc1ccc2nc3c(cc2c1)CN(CCOC)C(=NCCOC)S3 ?
HCV inh: -18%; FMDV inh: -9%; Shiga toxin inh: 1; Marburg entry inh: inconclusive; Cycloheximide cs: 3; Lassa entry inh: inconclusive

What do the screens show for `CCOc1cc(C=NNC(=O)c2cccc(S(=O)(=O)N3CCCC3)c2)ccc1O`?
HCV inh: -17%; FMDV inh: inconclusive

How did CC(=O)c1ccc(OCc2cc(C(=O)NC(C)c3cnn(C)c3)no2)cc1 (stereo not drawn) do in these assays?
HCV inh: -3%; FMDV inh: 31%; Shiga toxin inh: 94*; Cycloheximide cs: 37*

How did COc1ccc(OC)c(NC(=O)C2CCN(c3cc(-c4ccccc4)nc4ncnn34)CC2)c1 do in these assays?
HCV inh: 14µM*; FMDV inh: -10%; Shiga toxin inh: -19; Marburg entry inh: inconclusive; Cycloheximide cs: 4; Lassa entry inh: -2%

How did COc1ccc(CN2CCN(CC3CC3)CC2CCO)c(C)c1C (stereo not drawn) do in these assays?
HCV inh: -1%; FMDV inh: -6%; Shiga toxin inh: -10; Cycloheximide cs: -3

Results for COc1cc(OC)cc(C(=O)Nc2ccc3nc4n(c(=O)c3c2)CCCC4)c1 ?
HCV inh: inconclusive; FMDV inh: 34%; Shiga toxin inh: 70*; Cycloheximide cs: 27*

Results for CC1CCN(c2ccc(-c3cccc(NC(=O)c4ccco4)c3)nn2)CC1 ?
HCV inh: inconclusive; FMDV inh: -24%; Marburg entry inh: 7.9µM*; Lassa entry inh: 2.5µM*

How did CCc1ccc2nc(NC(=O)C3CCN(c4ncnc5sc(C)c(C)c45)CC3)sc2c1 do in these assays?
HCV inh: -6%; FMDV inh: 13%

What do the screens show for `Cc1ccc2nc(NC(=O)CCNS(=O)(=O)c3cccs3)sc2c1`?
HCV inh: 0%; FMDV inh: 37%; Shiga toxin inh: 79*; Marburg entry inh: 1%; Cycloheximide cs: 26*; Lassa entry inh: -22%

Results for O=C(Nc1ccc(N2CCOCC2)cc1)c1cccc(S(=O)(=O)N2CCCC2)c1 ?
HCV inh: 6.3µM*; FMDV inh: -29%; Shiga toxin inh: -6; Marburg entry inh: 0%; Cycloheximide cs: 1; Lassa entry inh: 0%

What do the screens show for `CCOC(=O)Cc1c(C)[nH]n(-c2ccccc2)c1=O`?
HCV inh: 17%; FMDV inh: -4%; Shiga toxin inh: 5; Marburg entry inh: 13%[46.1 µM]; Cycloheximide cs: 4; Lassa entry inh: -26%

What do the screens show for `CCc1cc2c(=O)c(-c3nc4ccccc4[nH]3)coc2cc1OC(=O)N1CCOCC1`?
HCV inh: -10%; FMDV inh: -2%; Shiga toxin inh: 43; Marburg entry inh: 15%; Cycloheximide cs: 24*; Lassa entry inh: 5%

How did O=C(NCc1cccnc1)c1ccc(NC(=O)c2ccco2)cc1 do in these assays?
HCV inh: 4%; FMDV inh: 40%; Shiga toxin inh: -2; Marburg entry inh: inconclusive; Cycloheximide cs: 12; Lassa entry inh: 2%

Results for O=C(Nc1nc2ccccc2n1CCN1CCCCC1)C1CCCCC1 ?
HCV inh: -1%; FMDV inh: 0%; Shiga toxin inh: -10; Marburg entry inh: inconclusive; Cycloheximide cs: -4; Lassa entry inh: -3%

What do the screens show for `COc1ccc(C(=O)NCc2cccnc2)cc1Br`?
HCV inh: 10%; FMDV inh: 3%; Shiga toxin inh: -14; Marburg entry inh: 0%; Cycloheximide cs: 1; Lassa entry inh: 12%

What do the screens show for `CNc1nc(-c2ccc3c(c2)CCN3C(=O)c2cccc(F)c2)cs1`?
HCV inh: 11µM*; FMDV inh: -22%; Shiga toxin inh: 59*; Cycloheximide cs: 44*

How did COc1ccc(C(=O)Nc2nnc(Cc3ccc(OC)c(OC)c3)s2)c(OC)c1 do in these assays?
HCV inh: 11µM*; FMDV inh: -5%; Shiga toxin inh: 57; Marburg entry inh: inconclusive; Cycloheximide cs: 13*; Lassa entry inh: inconclusive

What do the screens show for `O=C(Cn1cc(C(=O)C2CCCCC2)c2ccccc21)Nc1ccccc1Cl`?
FMDV inh: -25%; Marburg entry inh: -29%[46.1 µM]; Lassa entry inh: 16%[46.1 µM]

Results for Cc1ccc2nc(NC(=O)C3CCCN(S(=O)(=O)c4cccnc4)C3)sc2c1 (stereo not drawn) ?
HCV inh: inconclusive; FMDV inh: -22%; Shiga toxin inh: -24; Marburg entry inh: -2%; Cycloheximide cs: 1

Results for Cc1ccccc1NC(=O)CCC(=O)N/N=C/c1cc([N+](=O)[O-])ccc1O ?
HCV inh: 9%; FMDV inh: -17%; Shiga toxin inh: -6; Marburg entry inh: inconclusive; Cycloheximide cs: -5; Lassa entry inh: inconclusive

How did Cc1ccc(NC(=O)COC(=O)CCc2ccc(S(=O)(=O)N3CCOCC3)cc2)cc1F do in these assays?
HCV inh: -16%; FMDV inh: 4%; Shiga toxin inh: -2; Marburg entry inh: 23%[46.1 µM]; Cycloheximide cs: 1; Lassa entry inh: 10%

What do the screens show for `Clc1ccc(CSc2nnc(-c3cccnc3)o2)cc1`?
HCV inh: 13%; FMDV inh: 17%; Shiga toxin inh: -10; Marburg entry inh: 11%; Cycloheximide cs: 20; Lassa entry inh: 23%

How did COc1cc(C(CCN2CCCC2)c2c(OC)cc(OC)c3c(C)cc(=O)oc23)cc(OC)c1OC (stereo not drawn) do in these assays?
HCV inh: 10µM*; FMDV inh: 7%; Shiga toxin inh: 16; Cycloheximide cs: -2

Results for CCN(c1ccccc1)S(=O)(=O)c1ccc(C(=O)NCC(c2ccccc2OC)N2CCCC2)cc1 (stereo not drawn) ?
HCV inh: 25µM*; FMDV inh: -16%; Marburg entry inh: inconclusive; Lassa entry inh: inconclusive

What do the screens show for `CC(=O)N1CCN(c2ccc(NC(=O)c3cc(Cl)ccc3Cl)cc2)CC1`?
HCV inh: -6%; FMDV inh: 7%; Cycloheximide cs: -3

What do the screens show for `O=C(c1ccc(Br)s1)N1CCN(c2ccccn2)CC1`?
HCV inh: 6%; FMDV inh: -1%; Shiga toxin inh: 28; Marburg entry inh: 15%; Cycloheximide cs: 10; Lassa entry inh: 3%

What do the screens show for `CC(C)(C)NC(=S)N1CCC2CC1c1c(Cl)cccc12` (stereo not drawn)?
FMDV inh: 21%

What do the screens show for `CCOc1ccc(NC(=O)c2ccccn2)cc1`?
HCV inh: 2%; FMDV inh: 3.2µM*; Shiga toxin inh: -15; Marburg entry inh: 0.32µM*; Cycloheximide cs: 7; Lassa entry inh: 0.28µM*

Compound activity deposited in PubChem BioAssay by National Center for Advancing Translational Sciences (NCATS).
